This note sets out measurements from PubChem BioAssay AID504715 (Sanford-Burnham Center for Chemical Genomics, 2011).

The inhibition is the change of the read-out against control, counted positive when it falls.

The structures appear in SMILES notation. This is one part of the list. Calls of active or inactive are those of the source.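 Rule for the calls: active = compounds giving 40% or more inhibition at 20 µM in any one of the three replicates; inactive = the rest.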

The assay deals with Uracil-DNA glycosylase (Escherichia coli (strain K12)) (UniProt P12295). Nature of the assay: E. coli UDG inhibitors, confirmation, counter-screen for APOBEC3G inhibitor project, biochemical, single concentration, fluorescence, FAM/TAMRA oligo (AID 504715).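 Note: plate controls were DMSO wells with UDG and oligo for no effect and DMSO wells lacking both for full effect; inhibitors lower the FAM signal released by uracil excision and alkaline cleavage.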 The conditions noted are these: UDG counterscreen, at 20 µM, hits give high values. On the technique in general: Counterscreens check selectivity or assay interference.
Uracil-DNA glycosylase (Escherichia coli (strain K12)), sequence (P12295 whole entry, looked up): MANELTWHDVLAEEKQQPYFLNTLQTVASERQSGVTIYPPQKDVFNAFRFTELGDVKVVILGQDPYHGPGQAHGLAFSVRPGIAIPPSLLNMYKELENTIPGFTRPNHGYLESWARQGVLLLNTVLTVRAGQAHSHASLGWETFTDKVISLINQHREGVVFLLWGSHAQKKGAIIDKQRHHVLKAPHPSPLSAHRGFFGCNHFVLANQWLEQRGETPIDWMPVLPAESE
In the case of `CCOc1cc(C(=S)N2CCOCC2)ccc1O`, the inhibition is -2.88% (inactive). Next, `Fc1ccc(Nc2nnns2)cc1`: 3.44% (inactive); `Cc1cc(-c2n[nH]c(=S)n2/N=C/c2ccco2)n[nH]1`: 2.12% (inactive); `COc1ccc(OCc2n[nH]c(=S)n2N)cc1`: -3.03% (inactive). Next, `O=C1C=CC(=O)N1c1ccc(N2CCCCC2)cc1`: -1.51% (inactive).
